The text below walks through data of PubChem BioAssay (NCATS).

Molecules are shown by their SMILES. Results filed as inconclusive are left out. The source made the active and inactive calls. Calls follow the shape of the dose curve; as a rule, active = well fitted inhibition curve with a large enough effect; inconclusive = small, poorly fitted or top-dose-only effect; inactive = flat fitted curve, though single readings scatter.

Common to all, as to experiment: qHTS profiling for inhibitors of Plasmodium falciparum proliferation (AID 504749); also: nearly all actives have a fitted effect of over 60% in size
What all share (conditions): P. falciparum in erythrocytes, SYBR Green DNA, 72 h; series mostly up to 28.7 µM

In one test the test system is DFO2036. In outline:
(§1)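 Parasite proliferation within erythrocytes, 72 h exposure. Endpoint: SYBR Green I fluorescence after overnight lysis at room temperature. Controls: 0.29 uM artemisinin, DMSO.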

The subject of another test is DIV14. In short, it runs like this:
as §1

The test system of another test is DIV17. In short, it runs like this: as §1
For another test, the system named is DIV30. In short, it runs like this:
as §1

Another test relates to Dd2. In short, it runs like this:
as §1

Another test concerns ECU. In outline:
as §1

In another test the test system is FAB9. In short, it runs like this: as §1
A further test relates to GB4. In outline: as §1
Another test has as its system HB3. In short, it runs like this:
as §1

In another test the test system is ICS. In short, it runs like this: as §1
A further test deals with JCK. In outline:
as §1

Another test concerns N140. In short, it runs like this: as §1
The subject of a further test is P93_24. In short, it runs like this:
as §1

In another test the test system is PAD. In short, it runs like this:
as §1

For the next test, the system named is PC15. In short, it runs like this:
as §1

For a further test, the system named is PC26. In short, it runs like this:
as §1

In the next test the test system is PC49. In outline: as §1
In the next test the test system is SC27B. In outline: as §1
Another test relates to TAB109. In short, it runs like this: as §1
The test system of another test is P94_40. In short, it runs like this:
as §1
Potency is read from the fitted curve at half-maximal effect.

Turning to `NC(=O)N1c2ccccc2C=Cc2ccccc21`, the Potency entry in the test on DFO2036, with DIV14, in the test on DIV17, in the test with DIV30, in the test with Dd2 and in the test on ECU was “inactive” each time. The Potency entry with FAB9, with GB4, in the test on HB3, in the test on ICS, in the test with JCK and in the test with N140 was “inactive” each time. Moreover, the Potency entry in the test with P93_24, with PAD, in the test on PC15, with PC26, in the test on PC49 and with SC27B was “inactive” each time. For the same compound, in the test on TAB109, the Potency entry was “inactive”.
Consider `O=C(CCCN1CCC(O)(c2cccc(C(F)(F)F)c2)CC1)c1ccc(F)cc1`, for which the Potency with DFO2036 is 10 µM (active); in the test on DIV14, 6.75 µM (active); with DIV17 it was 13.5 µM (active); in the test with Dd2 it was 5.62 µM (active); with ECU it was 2.24 µM (active); with GB4 it was 6.01 µM (active). For the same compound, the Potency in the test with HB3 is 12.6 µM (active); in the test on ICS, 5.01 µM (active); in the test on JCK, 12.6 µM (active); with N140, 7.94 µM (active); in the test on P93_24, 10 µM (active); with P94_40, 8.91 µM (active). The Potency in the test with PAD was 10 µM (active); with PC49 it was 7.94 µM (active); with SC27B, 11.2 µM (active); in the test with TAB109, 8.91 µM (active).
With `CC(C)NNC(=O)c1ccncc1`, the Potency in the test with DFO2036 is 7.94 µM (active). Moreover, the Potency entry in the test with DIV14, with DIV17, with DIV30, in the test with Dd2, in the test on ECU and in the test with FAB9 was “inactive” throughout. Besides, the Potency entry in the test on GB4, with HB3, in the test on ICS, in the test with JCK, in the test with P93_24 and in the test on P94_40 was “inactive” in each case. Further, the Potency entry in the test on PAD, in the test with PC15, in the test with PC26, in the test with PC49 and in the test with SC27B was “inactive” throughout.
As to `CCCCNc1c(C(=O)OCC)c(C)nc2c1cnn2CC`, the Potency result with DFO2036, in the test with DIV14, in the test with DIV30, in the test on Dd2, in the test with ECU and in the test on FAB9 was “inactive” throughout. Besides, the Potency entry with GB4, in the test on HB3, in the test with JCK, in the test with N140, with P93_24 and with PAD was “inactive” throughout. Moreover, the Potency result in the test with PC15, in the test with PC26, in the test with PC49, in the test on SC27B and with TAB109 was “inactive” each time.
On to `c1cnc(N2CCN(Cc3ccc4c(c3)OCO4)CC2)nc1`, for which the Potency entry with DFO2036, in the test with DIV17, in the test on DIV30, with Dd2, in the test with ECU and in the test on FAB9 was “inactive” in each case. Further, the Potency entry with GB4, in the test with HB3, in the test with ICS, in the test on JCK, in the test with N140 and in the test on P93_24 was “inactive” each time. Further, the Potency result in the test on P94_40, in the test with PAD, in the test on PC15, in the test on PC26, with PC49 and in the test with SC27B was “inactive” in each case. Also, the Potency result in the test with TAB109 is “inactive”.
As for `CC(=O)[C@]1(O)Cc2c(O)c3c(c(O)c2[C@@H](O[C@H]2C[C@H](N)[C@H](O)[C@H](C)O2)C1)C(=O)c1ccccc1C3=O`, the Potency is 3.55 µM (active) in the test with DFO2036; 4.78 µM (active) with DIV14; 4.78 µM (active) in the test with DIV17; 0.158 µM (active) in the test with Dd2; 7.94 µM (active) in the test with ECU; 11.2 µM (active) in the test with FAB9. The Potency with GB4 is 4.78 µM (active); in the test on HB3 it was 4.47 µM (active); in the test on ICS, 1.78 µM (active); in the test on JCK it was 8.91 µM (active); with N140, 4.47 µM (active); in the test with P93_24, 4.47 µM (active). Also, the Potency with P94_40 was 3.16 µM (active); with PAD it was 5.01 µM (active); with PC15, 8.91 µM (active); with PC49, 7.08 µM (active); in the test with SC27B it was 5.01 µM (active); with TAB109, 3.98 µM (active).
For `CCN(CC)CCOCCOC(=O)C1(c2ccccc2)CCCC1`, the Potency in the test with DFO2036 was 12.6 µM (active); in the test with DIV14, 2.39 µM (active); with DIV17 it was 3.79 µM (active); with DIV30, 7.57 µM (active); in the test with Dd2, 2.51 µM (active); in the test on ECU, 11.2 µM (active). The Potency in the test with GB4 is 6.01 µM (active); in the test with HB3, 12.6 µM (active); in the test with ICS, 1.41 µM (active); in the test on N140, 7.08 µM (active); with P93_24 it was 6.31 µM (active); in the test with P94_40, 7.08 µM (active). Further, the Potency with PAD was 8.91 µM (active); in the test with PC15 it was 11.2 µM (active); in the test with PC26 it was 12 µM (active); with PC49, 7.08 µM (active); in the test on SC27B it was 12.6 µM (active); in the test with TAB109, 6.31 µM (active).
In the case of `Nc1c2c(nc3ccccc13)CCCC2O` (stereo unspecified), the Potency entry in the test on DFO2036, in the test on DIV14, with DIV30, with Dd2, with ECU and in the test with FAB9 was “inactive” throughout. For the same compound, the Potency result in the test on GB4, with HB3, in the test on ICS, in the test with JCK, in the test with N140 and with P93_24 was “inactive” throughout. Further, the Potency result in the test on P94_40, with PAD, with PC15, in the test with PC26, with PC49 and with SC27B was “inactive” throughout. The Potency result in the test on TAB109 was “inactive”.
On to `CCO/C([O-])=N/c1c[n+](N2CCOCC2)no1`, for which the Potency entry in the test with DFO2036, in the test on DIV14, in the test on DIV17, in the test on DIV30, with Dd2 and in the test on ECU was “inactive” throughout. For the same compound, the Potency result in the test with FAB9, with GB4, in the test with HB3, with ICS, in the test on JCK and with N140 was “inactive” throughout. Besides, the Potency result in the test with P93_24, in the test with P94_40, with PAD, with PC15, in the test with PC26 and in the test on PC49 was “inactive” in each case. In addition, the Potency entry with SC27B and in the test with TAB109 was “inactive” throughout.
On to `C[C@]12CCC(=O)C=C1CC[C@@H]1[C@@H]2CC[C@@]2(C)[C@H]1CC[C@]2(O)C(=O)CO`, for which the Potency result in the test on DFO2036, with DIV14, in the test on DIV17, in the test with DIV30, in the test with Dd2 and in the test on ECU was “inactive” each time. For the same compound, the Potency entry in the test with FAB9, in the test on GB4, with HB3, in the test on JCK, in the test on N140 and with P93_24 was “inactive” throughout. The Potency entry with P94_40, in the test with PAD, in the test on PC15, in the test on PC49, with SC27B and in the test on TAB109 was “inactive” in each case.
Take `Cc1nc2ccccn2c(=O)c1CCN1CCC(C(=O)c2ccc(F)cc2)CC1`: the Potency result with DFO2036, with ECU, with FAB9, in the test on HB3, with JCK and with N140 was “inactive” throughout. For the same compound, the Potency entry in the test with PC26 and with SC27B was “inactive” in each case. Also, the results for the Potency in the test on DIV14 and in the test with ICS were 6.75 µM (active) and 8.91 µM (active), respectively.
For `CCn1cc(C(=O)O)c(=O)c2cc3c(cc21)OCO3`, the Potency result in the test with DFO2036, in the test on DIV14, in the test on DIV30, in the test with Dd2, in the test with ECU and in the test with FAB9 was “inactive” in each case. For the same compound, the Potency entry in the test on GB4, in the test with HB3, with ICS, with JCK, in the test on N140 and with P93_24 was “inactive” in each case. The Potency entry in the test with P94_40, in the test on PAD, in the test with PC15, in the test on PC26, in the test with PC49 and with SC27B was “inactive” throughout. The Potency entry with TAB109 is “inactive”.
